Among the test systems are HCT-15 colon; HT29 colon; SNB-19 CNS; U251 CNS; PC-3 prostate; SK-MEL-5 melanoma; UACC-62 melanoma; LOX IMVI melanoma; SK-MEL-28 melanoma; EKVX NSCLC; SN12C renal; UO-31 renal; TK-10 renal; ACHN renal; CAKI-1 renal; A498 renal; MOLT-4 leukemia; SK-MEL-2 melanoma; CCRF-CEM leukemia.
Common to all, as to experiment: NCI-60 one-dose screen, 48 h (100 = growth as untreated, 0 = no growth, -100 = all killed)
Settings in all cases: 10 µM unless noted

Molecules are shown by their SMILES. About 83,000 compounds went through this panel and 20% of them were active in at least one assay; those are over-represented in the sample as a whole.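 48-hour exposure, single concentration, 96-well plates; percent growth endpoint where 0 means no net growth. Active: below 10.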 Values without a mark were called inactive. Active and inactive are the calls of the source.

For the compound `COc1cccc(-c2cc3c(O)cc(C#N)cc3[nH]2)c1`, the growth with HCT-15 colon is 80.9%; in the assay on HT29 colon, 94.6%; with SNB-19 CNS, 93.1%; in the assay with U251 CNS it was 85.3%; in the assay with PC-3 prostate it was 81.8%; in the assay on SK-MEL-5 melanoma, 82.1%. In addition, the growth in the assay with UACC-62 melanoma is 70.9%; with LOX IMVI melanoma, 92.4%; in the assay with SK-MEL-28 melanoma, 97.8%; in the assay on EKVX NSCLC, 77.8%; in the assay with SN12C renal, 66.1%; in the assay with UO-31 renal it was 106%. Further, the growth in the assay with TK-10 renal is 97.9%; with ACHN renal it was 87.6%; in the assay with CAKI-1 renal it was 88.4%; in the assay with A498 renal, 71.7%; in the assay with MOLT-4 leukemia, 81.8%.

Turning to `C=C1CCC[C@]2(C)CCC[C@H](C)[C@@H](OC(C)=O)[C@@H]3OC(=O)C(=C)[C@@H]3C[C@H]1O2`, the growth in the assay with HCT-15 colon is 65.9%; in the assay on HT29 colon, 67.8%; in the assay on SNB-19 CNS it was 88.9%; in the assay on U251 CNS, 72.5%; in the assay on PC-3 prostate, 53%; in the assay with SK-MEL-5 melanoma, 72.7%. Further, the growth in the assay on UACC-62 melanoma was 58%; with LOX IMVI melanoma it was 72.2%; in the assay on SK-MEL-28 melanoma, 95.2%; with EKVX NSCLC it was 77.3%; in the assay on SN12C renal, 68.5%; with UO-31 renal it was 87.1%. For the same compound, the growth is 109% with TK-10 renal; 80.1% in the assay on ACHN renal; 69.4% with CAKI-1 renal; 68.7% in the assay on A498 renal; 64% in the assay with MOLT-4 leukemia.

For the compound `C=C1C(=O)O[C@@H]2[C@@H]3O[C@@](C)(CC/C=C(\C)CCC[C@@H]2C)[C@H](O)C[C@@H]13`, the growth with HCT-15 colon is 38.9%; in the assay with HT29 colon, 32.3%; with SNB-19 CNS, 84.3%; in the assay on U251 CNS, 56.4%; in the assay with PC-3 prostate, 39.8%; with SK-MEL-5 melanoma it was 48.2%. Further, the growth in the assay with UACC-62 melanoma is 17.2%; in the assay on LOX IMVI melanoma, 44%; in the assay on SK-MEL-28 melanoma, 80.5%; in the assay with EKVX NSCLC, 76.3%; in the assay on SN12C renal, 47.3%; in the assay with UO-31 renal, 45%. The growth in the assay on TK-10 renal is 32%; in the assay on ACHN renal, 51.9%; in the assay with CAKI-1 renal, 39%; with A498 renal, 66.8%; in the assay on MOLT-4 leukemia, 16.8%.

With `COc1cccc(/C=C/C(=O)Nc2cc(OC)c3c(c2)OCO3)c1`, the growth with HCT-15 colon was 101%; in the assay with HT29 colon, 92.1%; in the assay with SNB-19 CNS it was 96.7%; with U251 CNS, 91.3%; in the assay with PC-3 prostate, 97.8%; in the assay on SK-MEL-5 melanoma, 94.1%. In addition, the growth with UACC-62 melanoma is 92%; with LOX IMVI melanoma, 95.8%; with SK-MEL-28 melanoma, 114%; with EKVX NSCLC it was 92.4%; in the assay with SN12C renal, 93.8%; with UO-31 renal, 101%. The growth in the assay with TK-10 renal was 98.4%; in the assay on ACHN renal, 102%; in the assay on CAKI-1 renal, 93.7%; with A498 renal it was 69.5%; in the assay with MOLT-4 leukemia it was 89.5%.

Consider `Cc1csc(NC(c2ccccc2)c2c(C)nc3ccccn23)n1` (stereo not given), for which the growth with HCT-15 colon was 100%; in the assay with HT29 colon it was 98%; in the assay with SNB-19 CNS it was 93.5%; with U251 CNS, 94.7%; in the assay with PC-3 prostate it was 82.6%; in the assay on SK-MEL-5 melanoma, 99.6%. For the same compound, the growth in the assay with UACC-62 melanoma was 94.2%; in the assay with LOX IMVI melanoma, 96.5%; in the assay with SK-MEL-28 melanoma, 110%; in the assay on SK-MEL-2 melanoma, 107%; with SN12C renal it was 99.9%; in the assay with UO-31 renal, 76%. For the same compound, the growth in the assay on TK-10 renal was 111%; with ACHN renal, 102%; in the assay with CAKI-1 renal, 94.5%; in the assay on A498 renal it was 70.9%; in the assay with MOLT-4 leukemia, 92.3%.

Regarding `COc1cc(-c2nn(-c3cccc(NC(=O)Nc4cc(C(F)(F)F)cc(C(F)(F)F)c4)c3)cc2-c2ccncc2)ccc1Cl`, the growth is 2.59% (active) in the assay on HCT-15 colon; -41.2% (active) with HT29 colon; 6.55% (active) in the assay on SNB-19 CNS; -81.7% (active) in the assay with U251 CNS; -55.2% (active) with PC-3 prostate; -96.1% (active) in the assay with SK-MEL-5 melanoma. For the same compound, the growth in the assay on UACC-62 melanoma is -55.9% (active); in the assay on LOX IMVI melanoma, -91.3% (active); in the assay with SK-MEL-28 melanoma it was -28.9% (active); with SK-MEL-2 melanoma it was -52.1% (active); with SN12C renal it was -8.08% (active); with UO-31 renal, -29.2% (active). For the same compound, the growth was -26.7% (active) in the assay with TK-10 renal; 10.5% with ACHN renal; 18.5% in the assay on CAKI-1 renal; -14.6% (active) in the assay on A498 renal; -27.3% (active) in the assay with CCRF-CEM leukemia; -24.5% (active) with MOLT-4 leukemia.

Consider `O=C1NN(C(=O)c2ccc(Cl)cc2)C(c2ccccc2)=N/C1=C\c1cn(-c2ccccc2)nc1-c1ccccc1`, for which the growth is 92.6% with HCT-15 colon; 87.8% with HT29 colon; 90.7% in the assay on SNB-19 CNS; 92.4% in the assay with U251 CNS; 94.8% with PC-3 prostate; 79.9% with SK-MEL-5 melanoma. For the same compound, the growth in the assay on UACC-62 melanoma is 91%; with LOX IMVI melanoma it was 97.6%; in the assay on SK-MEL-28 melanoma, 94.8%; in the assay with EKVX NSCLC it was 81.4%; with SN12C renal, 93.2%; in the assay on UO-31 renal, 90.6%. Also, the growth with TK-10 renal is 102%; in the assay on ACHN renal it was 98.5%; in the assay with CAKI-1 renal, 80.4%; in the assay on A498 renal, 69%; in the assay with MOLT-4 leukemia, 98.6%.

`O=C1NN(C(=O)c2ccc(Cl)cc2)C(c2ccccc2)=N/C1=C\c1ccc(F)cc1`: the growth in the assay on HCT-15 colon is 72.4%; with HT29 colon, 97.4%; in the assay with SNB-19 CNS, 78.8%; in the assay with U251 CNS it was 40.1%; with PC-3 prostate, 81.4%; with SK-MEL-5 melanoma, 88.1%. Moreover, the growth is 74% in the assay with UACC-62 melanoma; 88.3% in the assay on LOX IMVI melanoma; 107% with SK-MEL-28 melanoma; 90.7% in the assay with EKVX NSCLC; 78.1% in the assay with SN12C renal; 75.6% in the assay with UO-31 renal. Moreover, the growth in the assay with TK-10 renal was 109%; in the assay with ACHN renal it was 83.2%; with CAKI-1 renal, 85.1%; with A498 renal it was 73.1%; in the assay with MOLT-4 leukemia, 36.2%.

Regarding `O=[N+]([O-])c1ccc(C(c2ccccc2)c2ccccc2)cc1`, the growth was 86.4% in the assay with HCT-15 colon; 84.4% in the assay with HT29 colon; 96.9% in the assay with SNB-19 CNS; 102% in the assay with U251 CNS; 94.1% with PC-3 prostate; 96.7% in the assay with SK-MEL-5 melanoma. In addition, the growth in the assay with UACC-62 melanoma is 85.5%; with LOX IMVI melanoma it was 69.7%; in the assay with SK-MEL-2 melanoma, 110%; in the assay on EKVX NSCLC it was 94.8%; in the assay on SN12C renal it was 92%; in the assay on UO-31 renal, 80.4%. For the same compound, the growth in the assay with TK-10 renal was 96.4%; with ACHN renal it was 90.3%; in the assay with CAKI-1 renal it was 83.1%; with A498 renal, 91.3%; in the assay with CCRF-CEM leukemia, 97.8%; in the assay with MOLT-4 leukemia, 95.2%.

These data come from PubChem BioAssay (NCI).
